Compounds without any hit were thinned out: in the full panel of roughly 83,000, 20% have a hit.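 Activity criterion: percent growth below 10, measured after cells in 96-well plates were exposed to a single compound concentration for 48 hours.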 Calls of active or inactive are those of the source.

The assay has as its system COLO 205 colon. Description: NCI-60 one-dose screen, 48 h (100 = growth as untreated, 0 = no growth, -100 = all killed). The settings on record: 10 µM unless noted. Here is the method:
Cells are grown in 96 well plates and exposed to the test compound for 48 hours. Compounds are tested at a single concentration, which is 10^-5 M for most compounds. The reported endpoint is percent growth (GI% or GIPRCNT), where numbers from 0 - 100% represent growth inhibition, and numbers from -100% - 0 represent cell death. For example, a value of 40 represents 60% growth inhibition. A value of 0 means no net growth occurred over the course of the experiment. A value of -40 indicates 40% of cells at the beginning of the experiment died by the end of the experiment. A value of -100 means all cells are dead at the end of the experiment.
NCI-60 Human Tumor Cell Lines Screen was performed using the standard one-dose NCI protocol, which is described in more detail at https://dtp.cancer.gov/discovery_development/nci-60/default.htm.
Compounds with GIPRCNT values below 10 were considered active. Activity score was based on GIPRCNT using the following formula: […]
Score is 0 for GIPRCNT values of 100 or above, 50 for GIPRCNT values of 0, and 100 for GIPRCNT values of -100.
`COc1ccc(-c2nc3c(N)c(CO)cnc3s2)cc1`: the growth was 104% (inactive).

Regarding `COc1ccc(C(=S)N2CCN(c3ccc(Cl)cc3)CC2)cc1`, the growth is 103% (inactive). Then `CCc1n(Cc2ccc3ccccc3n2)cc[n+]1Cc1ccc2ccccc2n1`, with -38.9% (active); and `N[C@H]1CCC[C@@H]1NCCCCN1C(=O)c2cccc3cc([N+](=O)[O-])cc(c23)C1=O`, with 26% (inactive). As for `CNC(=O)c1cc(Oc2ccc3c(c2)sc2nc(-c4ccc(OC)cc4)cn23)ccn1`, the growth is 0.159% (active). Then `O=C1Nc2c(C(=O)O)cccc2/C1=N/c1n[nH]c(=S)s1`, with 118% (inactive); and `Cc1ccc(-c2csc(NC(=O)c3ccccc3CN3C(=O)c4ccccc4C3=O)n2)cc1`, with 103% (inactive). With `COc1ccc(CNc2c3ccccc3nc3ccccc23)c(OC)c1`, the growth is 24.6% (inactive).

For `Cc1cccc2c1C[C@@]1(C2=O)C(c2ccc(C(C)(C)C)cc2)=NOS1=O` (stereo not given in full), the growth is 105% (inactive). Consider `Cc1ccc(/C=C(\C#N)n2nnc3cc(F)c(F)cc32)cc1`, for which the growth is -27.9% (active). Then `COc1ccc(C(=O)c2cc3c(N)c(C(=O)Nc4ccccc4)sc3nc2C)cc1`, with 7.64% (active); and `O=[N+]([O-])c1cc(NS(=O)(=O)c2ccccc2)ccc1NS(=O)(=O)c1ccccc1`, with 109% (inactive).

As to `NC(N)=NS(=O)(=O)c1ccc(NC2=C(I)C(=O)c3ncccc3C2=O)cc1`, the growth was 112% (inactive). Then `CNC(=O)c1ccccc1Nc1nc(Nc2cc(OC)c(OC)c(OC)c2)ncc1Br`, with -71.3% (active); and `CN(Cc1cc(Br)cc(Br)c1O)Cc1cc(Br)cc(Br)c1O`, with 84% (inactive). Then `CCCCNC(=O)c1cc([N+](=O)[O-])cc(C2CCCCC2)c1O`, with 56.4% (inactive). The same measure for `COc1ccc(N2CCN(C(=O)c3sc4nc(C)c(Br)c(C)c4c3N)CC2)cc1`: 107% (inactive); for `COc1ccc2[nH]cc(-c3nc(-c4c[nH]c5c(Cl)nccc45)cs3)c2c1`: 42.2% (inactive). Regarding `CN1CCN(C(=O)[C@@]2(C)CC[C@]3(C)CC[C@]4(C)C(=CC[C@@H]5[C@@]6(C)CCC(=O)NC(C)(C)[C@@H]6CC[C@]54C)[C@@H]3C2)CC1`, the growth is 7.65% (active). The same measure for `CCN(CC)CCCOc1ccc2ncnc(Nc3ccc(Oc4cccc(C(F)(F)F)c4)c(Cl)c3)c2c1`: -36.7% (active); for `[2H]C([2H])([2H])Oc1ccc(F)cc1/C=C/C(=O)/C=C(O)/C=C/c1cc(F)ccc1OC([2H])([2H])[2H]`: 116% (inactive). The same measure for `Oc1c(CN2CCOCC2)cc(COCc2ccccc2)c2cccnc12`: 62.8% (inactive); for `CCN(CC)CCN1C(=O)c2c(c(C)c3c(oc4ccc(OC)cc43)c2C)C1=O`: 96.1% (inactive). For the compound `O=S(=O)(Oc1ccc(Br)cc1)c1ccc(Cl)cc1`, the growth was 108% (inactive). The same measure for `CC1CCN(C(=S)SCC(=O)NC(=O)c2ccccc2)CC1`: 104% (inactive); for `CN1CCN(c2ccc(NC(=O)c3cncnc3Nc3ccc(OCc4cccc(F)c4)c(Cl)c3)cc2)CC1`: 6.12% (active); for `C=C1CC[C@@H]2C(C)(C)[C@@H](O)CC[C@@]2(C)[C@@H]1COc1ccc2ccc(=O)oc2c1`: 92% (inactive). The same measure for `COc1ccc(/C=C2\COc3ccc(O)cc3C2=O)cc1`: 110% (inactive); for `O=P(O)(O)OCC1OC(n2cnc3c(NCc4ccco4)ncnc32)C(O)C1O` (stereo not given): 22.8% (inactive). The same measure for `CC(C)CCN(CCC(C)C)CC(O)c1cc2c(c3ccccc13)CCCC2` (stereo not given): 60.5% (inactive). As for `Cc1n[nH]c2ccc(Br)cc2c1=O`, the growth was 106% (inactive).

Turning to `O=C(Cc1cccc(OC(F)(F)F)c1)Nc1ccc(CCCCc2nnc(NC(=O)Cc3ccccn3)s2)nn1`, the growth was 88.8% (inactive). The same measure for `COc1ccc(Oc2nc(Nc3ccc(N4CCOCC4)cc3)ncc2NC(=O)Nc2cc(OC)cc(OC)c2)cc1`: -54.8% (active); for `COc1cccc(-c2cc(-c3cccc(Cl)c3)c(C#N)c(=O)[nH]2)c1`: 111% (inactive). Then `Cc1ccc(NC(=O)Cn2c(Br)nc3c2c(=O)n(C)c(=O)n3C)cc1`, with 19.5% (inactive); and `CSc1nc(C)c([N+](=O)[O-])c(N)n1`, with 110% (inactive).

For the compound `CC(=O)OC[C@]12CC[C@@H]([C@@H](C)c3nnc(-c4ccncc4)o3)[C@@H]1[C@H]1CC[C@@H]3[C@@]4(C)CC[C@H](OC(C)=O)C(C)(C)[C@@H]4CC[C@@]3(C)[C@]1(C)CC2`, the growth was 82.4% (inactive).

Consider `Cc1ccc2nc(/C(C#N)=C(/CCCO)NC(Cc3ccccc3)C(=O)OCc3ccccc3)[nH]c(=O)c2c1` (stereo not given), for which the growth was 87.8% (inactive). Then `COc1cc(-c2nc3c(ncc4ccc(=O)n(-c5ccccc5)c43)s2)cc(OC)c1OC`, with 79.2% (inactive); and `C=C1C(=O)O[C@H]2[C@H]1CC/C(CNC(=O)c1c[nH]c3ccc(F)cc13)=C\CC[C@@]1(C)O[C@@H]21`, with -78.6% (active).

These data come from PubChem BioAssay (NCI).
